The record followed here is PubChem BioAssay (NCATS).

Inconclusive results are not listed. The source made the active and inactive calls. Unless noted, calls come from the whole dose curve; as a rule, active = well fitted curve in the direction sought with a large enough effect; inconclusive = small, poorly fitted or top-dose-only effect, or another doubt; inactive = no such curve, though single readings can be large; an effect the other way counts as inactive or inconclusive.

A short description of assay [1]: qHTS Assay for Lipid Storage Modulators (AID 1519; calls by dose curve). The note with it: Drosophila S3 cells, BODIPY lipid droplet/cell ratio, laser cytometry, cells loaded with oleic acid; for activity change, negative = inhibition: at 57.5 µM (top of the series). In outline:
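Cells seeded at 5,000 per well were treated with compounds over a concentration series and loaded with oleic acid (400 uM, as added). Lipid droplet fluorescence (488 nm excitation, 500-530 nm channel) was read by laser-scanning cytometry and normalized to 20 uM Triacsin C.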

Assay [2] addresses Ubiquitin carboxyl-terminal hydrolase 1 (Homo sapiens) (UniProt O94782). The experiment in a line: Inhibitors of USP1/UAF1: Pilot qHTS (AID 504865). Note: nearly all actives have a fitted effect of over 35% in size. Note: potency is the fitted concentration of half-maximal effect. In a few lines: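 Kinetic fluorescence assay: 1nM USP1/UAF1, 15 min compound preincubation, then 150nM Ub-Rho; 480/540 nm.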
On the technique in general: qHTS replaces the single test concentration by a dilution series.

Assay [3] has as its target DNA dC->dU-editing enzyme APOBEC-3G (Homo sapiens) (UniProt Q9HC16). The experiment in a line: qHTS for inhibitors of Vif-A3G interactions: Validation (AID 588379). Note: 0% is about no effect. In outline: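 HeLa cells stably expressing Vif and A3G-eYFP, 700 cells/well, incubated overnight at 37 deg C, then exposed to compound overnight at 37 deg C. Inhibition of Vif-mediated degradation read as increased yellow fluorescence (Ex 488/Em 500-530) by laser-scanning cytometry.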

The subject of assay [4] is Zika virus NS2B-NS3 protease. The experiment in a line: Primary screen GU AMC qHTS for Zika virus inhibitors (AID 1347154).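 Note: 0% = no-inhibitor control and -100% = no-enzyme control; nearly all actives have a fitted effect of over 70% in size.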 In a few lines: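 Unlinked Zika NS2B hydrophilic domain/NS3 protease domain noncovalent complex (25 nM final) in 10 mM Tris-HCl pH 8.0, 0.01% Tween 20, with AMC peptide substrate. Fluorescence (ex 340, em 450 nm) change over 15 min, room temperature; percent inhibition fitted to 4-parameter Hill equation.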

Assay [5] is described as follows: Primary qHTS for small molecule stabilizers of the endoplasmic reticulum resident proteome: Secreted ER Calcium Modulated Protein (SERCaMP) assay (AID 1508630). Note: % is set by controls: 0 for no effect and ±100 for the full control effect. In a few lines: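 GLuc-SERCaMP-expressing SH-SY5Y cells, pretreated 16 h with compound, are challenged with thapsigargin to empty ER calcium stores; after 4 h, coelenterazine is added directly to the medium and luminescence is imaged.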

Assay [6] can be described thus: AP1 Signaling Pathway (AID 357; active = well fitted curve in either direction with a large enough effect, not every such curve was filed as active;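 note: ME-180 reporter cells stimulated with EGF at its EC50 level; % is set by controls: 0 for no effect and ±100 for the full control effect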). To be noted: ME-180 AP-1-bla reporter, EGF-induced, beta-lactamase ratio, 5 h; at 38 µM (top of the series). In outline:
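Read-out was the 460nm/530nm emission ratio (excitation 405nm) after CCF4 loading for 2.5 hours at room temperature. Cells carried an AP-1-driven beta-lactamase reporter, were stimulated with EC50 EGF plus compound for 5 hours, and AC50 values came from titrations.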

Assay [7] addresses Cytochrome P450 1A2 (Homo sapiens) (UniProt P05177). The assay is described as follows: p450-cyp1a2 (AID 410; calls by dose curve; note: potency is the fitted concentration of half-maximal effect;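 for activity change, negative = inhibition: -100% = full effect of reference inhibitor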). In outline: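 Human CYP1A2 (20nM) demethylated Luciferin-ME at its Km (100uM) in 100mM KPO4. After 10 min compound preincubation, NADPH regeneration ran the reaction 60 min at room temperature. Luciferin was read by luminescence, normalized to 57 uM furafylline.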
Assay [8] can be described thus: NFAT Signaling Pathway (AID 444; active = well fitted curve in either direction with a large enough effect, not every such curve was filed as active;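 note: carbachol stimulus at about its EC50 of 1 µM final; % is set by controls: 0 for no effect and ±100 for the full control effect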). The note with it: Jurkat NFAT-bla M1, carbachol, beta-lactamase ratio, 5 h; at 38 µM (top of the series). In outline: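 Jurkat cells carrying an NFAT-driven β-lactamase reporter and co-transfected muscarinic M1 receptor were treated with compound plus carbachol (1 uM final, an EC50 level) for 5 h at 37 °C. CCF4 loading followed for 1 h at RT; 460/530 nm ratio gave %activity.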

Assay [9] can be described thus: Stat Signaling Pathway (AID 446; active = well fitted curve in either direction with a large enough effect, not every such curve was filed as active;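 note: ME-180 cervical cancer cells given 40 pM IL-6 alongside compound; SIE-controlled beta-lactamase reporter measured as 460/530 nm FRET emission ratio; % is set by controls: 0 for no effect and ±100 for the full control effect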). To be noted: ME-180 (cervical carcinoma) SIE beta-lactamase reporter, IL-6 stimulated, 5 h; at 38 µM (top of the series). In a few lines:
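ME-180 SIE-bla cells; overnight plating; cpd + IL-6 40 pM, 5 h, 37 C; LiveBLAzer 2.5 h RT; 460/530 nm emission ratio. Normalized to 300 pM IL-6 and 125 nM JAK inhibitor controls.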

Assay [10] has as its target 3',5'-cyclic-AMP phosphodiesterase 4B (Homo sapiens) (UniProt Q07343). The assay is described as follows: qHTS Assay for Inhibitors of PDE-IV (AID 607; active = well fitted activation curve with a large enough effect in the main read-out, with a control signal flat, not every such curve was filed as active; note: % of control where 0% means no effect). In outline:
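ACTOne HEK293 cells carry a modified cAMP-gated CNG channel and express endogenous PDE4; plated 1000 cells/well, compounds up to 22.9 uM final. Membrane-potential dye fluorescence (ex 535/em 590) was read; parental cells received 10 uM forskolin + 100 uM RO 20-1724.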

A short description of assay [11]: qHTS Assay for Identification of Small Molecule Agonists for Thrombopoietin (TPO) Signaling Pathway (AID 917). Note: % is set by controls: 0 for no effect and ±100 for the full control effect. In outline:
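We measured Glycoprotein IIb promoter–luciferase output in IL-3-starved Ba/F3 murine cells expressing the human TPO receptor after 24 hrs at 37 C with compounds and 26 pM TPO.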

Assay [12] has as its target Pyruvate kinase (Leishmania mexicana) (UniProt Q27686). The assay is described as follows: qHTS Validation Assay for Inhibitors of Leishmania Mexicana Pyruvate Kinase (AID 945).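 Note: 0% = DMSO only neutral control wells.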 In a few lines:
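The enzyme is a highly purified E451W mutant of LmPYK used at 0.2 nM. It converts 0.5 mM PEP and 0.1 mM ADP over 1 h at room temperature; product ATP is quantified by luciferase luminescence relative to DMSO controls.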

In assay [13] the target is Pyruvate kinase PKM (Homo sapiens) (UniProt P14618). The assay is described as follows: qHTS Assay for Activators of Human Muscle Pyruvate Kinase (AID 954; active = well fitted curve in the direction sought with a large enough effect, not every such curve was filed as active;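 note: 0% = uninhibited enzyme and -100% = no enzyme or full thiadiazolimine inhibition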). In a few lines: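 Luminescence from a luciferase ATP-detection/stop reagent reported PKM2 activity. Reactions contained 0.1 nM purified human enzyme, 0.5 mM PEP, 0.1 mM ADP and 7 mM MgCl2 at pH 7.2, run 1 h at RT.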
Chain of Pyruvate kinase PKM (Homo sapiens) (P14618 whole entry, looked up): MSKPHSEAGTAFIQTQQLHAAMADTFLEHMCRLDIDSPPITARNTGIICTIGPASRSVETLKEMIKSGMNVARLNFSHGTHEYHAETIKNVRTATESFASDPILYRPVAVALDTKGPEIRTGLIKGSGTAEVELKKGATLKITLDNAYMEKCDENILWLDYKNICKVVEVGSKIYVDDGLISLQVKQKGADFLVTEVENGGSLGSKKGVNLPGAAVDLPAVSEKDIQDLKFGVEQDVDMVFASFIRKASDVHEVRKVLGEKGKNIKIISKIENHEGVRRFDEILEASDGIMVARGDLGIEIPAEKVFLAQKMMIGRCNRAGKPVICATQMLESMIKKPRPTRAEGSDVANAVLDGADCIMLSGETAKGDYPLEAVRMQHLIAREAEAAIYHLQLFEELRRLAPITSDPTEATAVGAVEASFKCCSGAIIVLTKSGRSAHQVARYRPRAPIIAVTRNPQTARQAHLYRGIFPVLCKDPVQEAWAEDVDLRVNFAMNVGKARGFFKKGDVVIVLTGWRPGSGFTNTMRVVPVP

For assay [14], the target named is alpha-glucosidase (Oryza sativa, rice) (UniProt Q653V4). The assay is described as follows: Counterscreen for Glucocerebrosidase Inhibitors: qHTS Assay for Rice alpha-Glucosidase at pH 5.0 (AID 997).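 Note: 0% = full activity with enzyme and -100% = basal without enzyme.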 In outline:
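Rice alpha-glucosidase (4 nM final) with 400 uM 4-methylumbelliferyl-alpha-D-glucopyranoside in citrate buffer pH 5.0, 20 min at room temperature, stopped at pH 10; fluorescence 365/440 nm, compounds 0.7 nM–77 uM, AC50 from Hill fits.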
On the technique in general: The purpose of a counterscreen is to sort out artefacts and off-target activity.

In assay [15] the target is Glucocorticoid receptor (Homo sapiens) (UniProt P04150). The assay is described as follows: GR-GFP Redistribution (AID 450;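 active = compounds whose dose series gives a full or clear partial fitted curve of increased nuclear translocation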; note: potency is the fitted concentration of half-maximal effect). The note with it: U2OS GR-GFP nuclear translocation, laser cytometry, 2 h.
Chain of Glucocorticoid receptor (Homo sapiens) (P04150 whole entry, looked up, the tested form may be a part): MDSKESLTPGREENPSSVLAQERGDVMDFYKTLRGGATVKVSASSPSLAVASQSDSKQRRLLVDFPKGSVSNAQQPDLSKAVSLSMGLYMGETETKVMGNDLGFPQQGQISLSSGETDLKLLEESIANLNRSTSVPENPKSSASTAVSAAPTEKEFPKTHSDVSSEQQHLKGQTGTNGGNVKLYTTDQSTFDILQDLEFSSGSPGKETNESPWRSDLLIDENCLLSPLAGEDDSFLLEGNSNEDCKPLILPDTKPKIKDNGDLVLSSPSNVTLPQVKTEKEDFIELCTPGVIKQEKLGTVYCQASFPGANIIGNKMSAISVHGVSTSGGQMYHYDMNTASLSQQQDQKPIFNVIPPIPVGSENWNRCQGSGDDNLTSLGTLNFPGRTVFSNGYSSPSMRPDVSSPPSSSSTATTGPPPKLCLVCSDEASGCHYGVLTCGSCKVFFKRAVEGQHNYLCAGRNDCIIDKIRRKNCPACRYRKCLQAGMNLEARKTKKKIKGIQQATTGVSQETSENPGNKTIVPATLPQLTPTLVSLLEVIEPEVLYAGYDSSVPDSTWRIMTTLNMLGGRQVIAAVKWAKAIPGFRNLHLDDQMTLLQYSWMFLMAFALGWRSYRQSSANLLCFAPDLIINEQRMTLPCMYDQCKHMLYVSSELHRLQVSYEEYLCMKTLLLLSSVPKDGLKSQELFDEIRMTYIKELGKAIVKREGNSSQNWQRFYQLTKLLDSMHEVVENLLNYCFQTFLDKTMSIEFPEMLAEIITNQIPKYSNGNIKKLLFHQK
For assay [16] the target is unchanged. The assay is described as follows: GR-EFC Redistribution (AID 451; calls by dose curve; note: potency is the fitted concentration of half-maximal effect). The note with it: CHO-K1 GR-EFC translocation, beta-gal luminescence, 2 h. In a few lines: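 CHO-K1 cells stably expressing nuclear-localized β-gal enzyme acceptor and GR fused C-terminally to the enzyme donor fragment; ligand-driven nuclear translocation restores β-gal by complementation. Compounds titrated up to 46 uM final, 2 h at 37 °C; luminescence read.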

Assay [17] concerns the target Mitogen-activated protein kinase 10 (Mus musculus) (UniProt Q61831). The experiment in a line: JNK3 AlphaScreen Assay (AID 530; active = well fitted curve in either direction with a large enough effect, not every such curve was filed as active). In a few lines:
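JNK3 came from HepG2 lysates pre-activated with IL-1beta and TNF-alpha and phosphorylated biotinylated GST-cJun (1-79) at 10 uM ATP, pH 7.6, room temperature. Compounds were titrated. AlphaScreen signal used anti-phospho-cJun (Ser73) antibody.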

Assay [18] concerns the target Guanine nucleotide-binding protein G(i) subunit alpha-1 (Homo sapiens) (UniProt P63096). The assay is described as follows: qHTS Assay for Inhibitors of RGS12 GoLoco Motif Activity (Green Fluorophore) (AID 879).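 Note: 0% = labeled peptide with Gαi1 and full inhibition = labeled peptide alone without protein; negative values mean loss of peptide binding seen as reduced polarization.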 In a few lines: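 Fluorescence polarization assay: 50 nM Gαi1 with 10 nM FITC-labeled RGS12 GoLoco peptide in 10 mM Tris pH 7.5, 150 mM NaCl, 0.1 mM GDP, 0.05% NP40, 10 min at room temperature with compound.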

The mark [19] stands for this setting: measured here: cell count channel max response.
Where [20] appears, read: measured here: lipid channel max response.

Chain of Ubiquitin carboxyl-terminal hydrolase 1 (Homo sapiens) (O94782 whole entry, looked up): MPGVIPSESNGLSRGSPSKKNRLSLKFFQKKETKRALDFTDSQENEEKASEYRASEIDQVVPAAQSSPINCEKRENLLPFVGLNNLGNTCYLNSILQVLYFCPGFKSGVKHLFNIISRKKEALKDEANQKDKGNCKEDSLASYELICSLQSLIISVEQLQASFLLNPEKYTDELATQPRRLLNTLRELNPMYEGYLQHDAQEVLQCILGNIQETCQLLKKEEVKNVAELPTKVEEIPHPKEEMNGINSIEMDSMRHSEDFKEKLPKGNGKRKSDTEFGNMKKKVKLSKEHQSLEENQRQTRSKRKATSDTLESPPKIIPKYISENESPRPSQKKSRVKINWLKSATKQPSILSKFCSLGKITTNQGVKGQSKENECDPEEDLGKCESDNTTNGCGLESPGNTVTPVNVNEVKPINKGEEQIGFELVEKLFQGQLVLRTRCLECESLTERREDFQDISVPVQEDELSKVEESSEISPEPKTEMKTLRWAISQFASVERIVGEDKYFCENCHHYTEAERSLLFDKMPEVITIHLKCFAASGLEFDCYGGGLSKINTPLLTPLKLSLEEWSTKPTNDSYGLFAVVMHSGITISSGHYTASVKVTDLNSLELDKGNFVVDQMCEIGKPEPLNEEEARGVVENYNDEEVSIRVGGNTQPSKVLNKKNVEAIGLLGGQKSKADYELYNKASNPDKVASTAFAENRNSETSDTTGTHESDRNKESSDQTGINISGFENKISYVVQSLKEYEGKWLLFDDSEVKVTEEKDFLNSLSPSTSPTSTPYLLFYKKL
Chain of Cytochrome P450 1A2 (Homo sapiens) (P05177 whole entry, looked up): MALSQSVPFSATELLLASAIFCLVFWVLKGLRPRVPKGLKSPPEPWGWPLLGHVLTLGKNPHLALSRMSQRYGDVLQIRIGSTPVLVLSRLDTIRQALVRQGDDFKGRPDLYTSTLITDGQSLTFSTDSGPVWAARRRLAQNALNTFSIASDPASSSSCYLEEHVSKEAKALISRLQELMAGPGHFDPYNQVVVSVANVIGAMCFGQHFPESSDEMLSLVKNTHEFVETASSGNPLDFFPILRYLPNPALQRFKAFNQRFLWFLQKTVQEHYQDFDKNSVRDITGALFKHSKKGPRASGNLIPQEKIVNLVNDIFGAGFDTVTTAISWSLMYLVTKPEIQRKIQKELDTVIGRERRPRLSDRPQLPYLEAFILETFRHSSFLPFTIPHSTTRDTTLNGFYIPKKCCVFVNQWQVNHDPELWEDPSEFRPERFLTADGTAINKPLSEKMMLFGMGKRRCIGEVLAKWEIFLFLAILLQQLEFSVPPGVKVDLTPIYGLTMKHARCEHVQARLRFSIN
Chain of 3',5'-cyclic-AMP phosphodiesterase 4B (Homo sapiens) (Q07343 whole entry, looked up): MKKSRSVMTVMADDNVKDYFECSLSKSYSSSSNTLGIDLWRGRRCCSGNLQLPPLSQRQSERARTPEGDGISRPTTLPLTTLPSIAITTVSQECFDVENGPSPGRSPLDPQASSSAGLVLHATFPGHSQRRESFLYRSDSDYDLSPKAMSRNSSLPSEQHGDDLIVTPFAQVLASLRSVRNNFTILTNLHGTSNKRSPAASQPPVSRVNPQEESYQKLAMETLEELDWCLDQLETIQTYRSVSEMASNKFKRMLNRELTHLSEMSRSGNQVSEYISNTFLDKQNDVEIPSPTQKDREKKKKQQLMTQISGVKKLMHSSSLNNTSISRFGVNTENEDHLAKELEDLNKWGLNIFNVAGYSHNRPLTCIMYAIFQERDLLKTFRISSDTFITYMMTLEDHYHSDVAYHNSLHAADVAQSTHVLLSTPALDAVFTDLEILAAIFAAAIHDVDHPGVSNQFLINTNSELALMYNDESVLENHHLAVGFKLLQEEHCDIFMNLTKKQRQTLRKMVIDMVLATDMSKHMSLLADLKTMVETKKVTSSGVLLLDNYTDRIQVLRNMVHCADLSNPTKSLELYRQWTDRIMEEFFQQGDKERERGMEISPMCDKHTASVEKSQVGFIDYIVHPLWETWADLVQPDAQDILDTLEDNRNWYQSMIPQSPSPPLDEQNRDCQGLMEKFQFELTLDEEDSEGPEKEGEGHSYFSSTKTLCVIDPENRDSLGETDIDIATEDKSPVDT
Chain of DNA dC->dU-editing enzyme APOBEC-3G (Homo sapiens) (Q9HC16 whole entry, looked up): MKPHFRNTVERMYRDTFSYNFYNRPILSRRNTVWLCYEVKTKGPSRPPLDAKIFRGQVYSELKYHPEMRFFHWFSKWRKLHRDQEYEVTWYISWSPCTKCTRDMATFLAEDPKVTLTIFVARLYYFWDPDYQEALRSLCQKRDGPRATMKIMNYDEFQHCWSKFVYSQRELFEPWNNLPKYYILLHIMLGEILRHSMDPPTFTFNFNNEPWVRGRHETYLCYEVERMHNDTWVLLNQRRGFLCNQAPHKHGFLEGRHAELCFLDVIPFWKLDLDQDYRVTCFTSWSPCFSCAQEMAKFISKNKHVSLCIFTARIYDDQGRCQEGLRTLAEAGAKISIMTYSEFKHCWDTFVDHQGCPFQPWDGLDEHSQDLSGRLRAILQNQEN
Chain of Pyruvate kinase (Leishmania mexicana) (Q27686 2-499 E452W): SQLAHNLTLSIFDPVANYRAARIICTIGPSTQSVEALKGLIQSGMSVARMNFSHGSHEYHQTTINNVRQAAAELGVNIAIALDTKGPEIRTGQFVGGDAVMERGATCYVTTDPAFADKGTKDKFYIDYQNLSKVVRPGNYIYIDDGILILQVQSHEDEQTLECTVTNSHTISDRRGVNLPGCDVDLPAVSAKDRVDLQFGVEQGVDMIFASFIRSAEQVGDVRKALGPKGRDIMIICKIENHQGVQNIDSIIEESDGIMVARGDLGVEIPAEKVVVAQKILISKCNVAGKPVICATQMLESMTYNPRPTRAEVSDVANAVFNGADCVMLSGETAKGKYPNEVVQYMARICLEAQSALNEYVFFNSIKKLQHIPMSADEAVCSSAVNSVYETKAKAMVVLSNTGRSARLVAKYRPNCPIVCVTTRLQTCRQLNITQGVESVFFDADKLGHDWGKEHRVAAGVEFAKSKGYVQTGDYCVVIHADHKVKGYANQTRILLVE
Chain of Guanine nucleotide-binding protein G(i) subunit alpha-1 (Homo sapiens) (P63096 whole entry, looked up): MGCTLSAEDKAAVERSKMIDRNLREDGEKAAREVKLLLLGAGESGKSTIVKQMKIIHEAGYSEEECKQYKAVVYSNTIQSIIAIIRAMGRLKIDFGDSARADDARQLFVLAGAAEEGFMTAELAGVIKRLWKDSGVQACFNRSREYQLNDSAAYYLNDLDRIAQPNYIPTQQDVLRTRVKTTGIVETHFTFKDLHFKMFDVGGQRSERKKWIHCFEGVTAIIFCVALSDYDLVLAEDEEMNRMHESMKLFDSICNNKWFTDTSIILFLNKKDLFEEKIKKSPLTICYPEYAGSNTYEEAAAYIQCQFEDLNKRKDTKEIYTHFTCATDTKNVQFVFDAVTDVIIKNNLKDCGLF

Regarding `N[C@H](Cc1cnc[nH]1)C(=O)O`, in assay [1], the activity change, negative = inhibition was -0.699% (inactive). Further, the max response in assay [1] (setting [19]) was -9.8%; in assay [1] (setting [20]), -11.7%. The Potency result in assay [2], in assay [3], in assay [4] and in assay [5] was “inactive” in each case.

On to `C[C@@H]1C[C@@H]2[C@H]3CCC4=CC(=O)C=C[C@]4(C)[C@]3(F)[C@@H](O)C[C@@]2(C)[C@@]1(O)C(=O)CO`, for which the values for the activity change, negative = inhibition in assay [6], in assay [8] and in assay [1] were -8.71% (inactive), 7.2% (inactive) and -3.85% (inactive), respectively. Moreover, the Potency entry in assay [7], in assay [10], in [11], in assay [12], in assay [3] and in [4] was “inactive” each time. The Potency entry in assay [5] was “inactive”. Further, in assay [9], the activity, negative = inhibition is -19.7% (inactive). For the same compound, the call in assay [13] and in assay [14] was inactive. For the same compound, the max response in assay [1] (setting [19]) was 8.23%; in [1] (setting [20]) it was 2.65%.

In the case of `CC(=O)ON(C(C)=O)S(=O)(=O)c1ccc(Cl)cc1`, the Potency entry in assay [7], in [17], in [10], in [2], in assay [3] and in assay [4] was “inactive” each time. The Potency entry in [5] is “inactive”. Further, the Potency in [15] and in [16] was > 46 µM (inactive) in each case. In addition, the activity change, negative = inhibition in assay [1] was -5.19% (inactive). Besides, the figures for the max response in assay [1] (setting [19]) and in assay [1] (setting [20]) were -20.7% and -23.7%, respectively.

Turning to `N[C@@H]1CCN(O)C1=O`, the activity change, negative = inhibition in assay [6] is 18.2% (inactive); in [8] it was 0.992% (inactive); in [1], 4.58% (inactive). The activity, negative = inhibition in assay [9] is 21.4% (inactive). The Potency in [15] and in [16] was > 46 µM (inactive) each time. The Potency entry in [17], in assay [10], in assay [11], in assay [12], in [3] and in assay [4] was “inactive” each time. Also, in assay [5], the Potency entry was “inactive”. For the same compound, the outcome in assay [18], in assay [13] and in [14] was inactive. The results for the max response in assay [1] (setting [19]) and in assay [1] (setting [20]) were 18.8% and 25.6%, respectively.

On to `N[C@@H](CSS(=O)(=O)O)C(=O)O`, for which the Potency in assay [7] was 39.8 µM (active); in assay [15] it was > 46 µM (inactive); in assay [16] it was > 46 µM (inactive); in assay [2], 39.8 µM (active). For the same compound, the Potency result in assay [10], in assay [3], in assay [4] and in assay [5] was “inactive” each time. Moreover, in assay [1], the activity change, negative = inhibition is 3.51% (inactive). For the same compound, the max response came out at 2.48% in [1] (setting [19]) and 7.41% in assay [1] (setting [20]).

`O=C(O)Cc1cc2ccccc2nc1C(=O)O`: the Potency result in assay [7], in assay [17], in assay [10], in [2], in [3] and in [4] was “inactive” throughout. Moreover, in [5], the Potency entry was “inactive”. Further, the Potency in assay [15] and in assay [16] was > 46 µM (inactive) in each case. Also, the activity change, negative = inhibition in assay [1] was -1.15% (inactive). For the same compound, the max response is 1.68% in assay [1] (setting [19]) and 0.785% in assay [1] (setting [20]).

As to `C[C@](N)(C(=O)O)c1ccc(-c2nn[nH]n2)cc1`, the Potency is 39.8 µM (active) in [7], > 46 µM (inactive) in assay [15] and > 46 µM (inactive) in [16]. The Potency entry in assay [17], in assay [2], in [3], in [4] and in assay [5] was “inactive” each time. Besides, the activity change, negative = inhibition in assay [1] was 7.08% (inactive). Moreover, the max response stood at 7.75% in assay [1] (setting [19]) and 14.3% in assay [1] (setting [20]).
